# Hit rate of the full screen: of about 5,500 compounds, about 2,000 (36%) were called active. About 18% were inconclusive and are not listed. Some of the results follow. Unmarked numbers belong to inactive results. No stated cut-off is given here; in the data, active means normalized growth mostly below about 0.91 (no sharp cut-off); inconclusive means no clear call, values can overlap the other calls; inactive means mostly above about 0.92.
# Assay: chemical genetic growth profiling, strain panel (AID 1159580);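 further: tested at 20 µM; growth read once vehicle control cultures reached saturation at 30 °C; 1 = growth at the plate median or of vehicle wells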
# Conditions: growth OD
compound,measurement,setting,value
Nc1c2ccccc2nc2ccccc12,normalized growth,"S. cerevisiae deletion strains, locus YJR075W, strain HOC1, stronger effect = lower value",0.646 (active)
same,normalized growth,"S. cerevisiae deletion strains, locus YKL009W, strain mrt4, stronger effect = lower value",0.909
same,normalized growth,"S. cerevisiae deletion strains, locus YKL068W, stronger effect = lower value",0.988
same,normalized growth,"S. cerevisiae deletion strains, locus YKL085W, strain MDH1 (second series), stronger effect = lower value",0.872 (active)
same,normalized growth,"S. cerevisiae deletion strains, locus YKL085W, strain MDH1, stronger effect = lower value",0.872 (active)
same,normalized growth,"S. cerevisiae deletion strains, locus YKL160W, strain elf1, stronger effect = lower value",0.562 (active)
same,normalized growth,"S. cerevisiae deletion strains, locus YKL190W, strain CNB1, stronger effect = lower value",0.64 (active)
same,normalized growth,"S. cerevisiae deletion strains, locus YKR001C, strain vps1, stronger effect = lower value",0.481 (active)
same,normalized growth,"S. cerevisiae deletion strains, locus YKR026C, strain gcn3, stronger effect = lower value",0.968
same,normalized growth,"S. cerevisiae deletion strains, locus YKR091W, strain srl3, stronger effect = lower value",0.925 (active)
same,normalized growth,"S. cerevisiae deletion strains, locus YLL001W, strain dnm1, stronger effect = lower value",0.476 (active)
same,normalized growth,"S. cerevisiae deletion strains, locus YLL026W, stronger effect = lower value",0.555 (active)
same,normalized growth,"S. cerevisiae deletion strains, locus YLL041C, strain sdh2, stronger effect = lower value",0.784 (active)
same,normalized growth,"S. cerevisiae deletion strains, locus YLR027C, strain aat2, stronger effect = lower value",0.453 (active)
same,normalized growth,"S. cerevisiae deletion strains, locus YLR039C, strain RIC1, stronger effect = lower value",0.99
same,normalized growth,"S. cerevisiae deletion strains, locus YLR058C, strain SHM2, stronger effect = lower value",0.613 (active)
same,normalized growth,"S. cerevisiae deletion strains, locus YLR102C, strain apc9, stronger effect = lower value",0.823 (active)
same,normalized growth,"S. cerevisiae deletion strains, locus YLR113W, strain HOG1, stronger effect = lower value",0.979
same,normalized growth,"S. cerevisiae deletion strains, locus YLR221C, strain rsa3, stronger effect = lower value",0.516 (active)
same,normalized growth,"S. cerevisiae deletion strains, locus YLR258W, strain gsy2, stronger effect = lower value",0.53 (active)
same,normalized growth,"S. cerevisiae deletion strains, locus YLR262C, strain YPT6 (second series), stronger effect = lower value",0.843 (active)
same,normalized growth,"S. cerevisiae deletion strains, locus YLR262C, strain YPT6, stronger effect = lower value",0.915
same,normalized growth,"S. cerevisiae deletion strains, locus YLR268W, strain sec22, stronger effect = lower value",0.515 (active)
same,normalized growth,"S. cerevisiae deletion strains, locus YLR320W, strain mms22, stronger effect = lower value",0.565 (active)
same,normalized growth,"S. cerevisiae deletion strains, locus YLR330W, strain CHS5, stronger effect = lower value",0.886 (active)
same,normalized growth,"S. cerevisiae deletion strains, locus YLR342W, strain FKS1 (second series), stronger effect = lower value",0.713 (active)
same,normalized growth,"S. cerevisiae deletion strains, locus YLR342W, strain FKS1, stronger effect = lower value",0.792 (active)
same,normalized growth,"S. cerevisiae deletion strains, locus YLR357W, strain rsc2, stronger effect = lower value",1.2 [resistant] (active)
same,normalized growth,"S. cerevisiae deletion strains, locus YLR370C, strain arc18, stronger effect = lower value",0.7 (active)
same,normalized growth,"S. cerevisiae deletion strains, locus YLR371W, strain rom2, stronger effect = lower value",0.948
same,normalized growth,"S. cerevisiae deletion strains, locus YLR384C, strain iki3, stronger effect = lower value",0.853 (active)
same,normalized growth,"S. cerevisiae deletion strains, locus YLR418C, strain cdc73, stronger effect = lower value",0.689 (active)
same,normalized growth,"S. cerevisiae deletion strains, locus YML016C, strain PPZ1, stronger effect = lower value",0.847 (active)
same,normalized growth,"S. cerevisiae deletion strains, locus YML032C, strain rad52, stronger effect = lower value",0.314 (active)
same,normalized growth,"S. cerevisiae deletion strains, locus YML120C, strain ndi1, stronger effect = lower value",0.582 (active)
same,normalized growth,"S. cerevisiae deletion strains, locus YML124C, strain tub3, stronger effect = lower value",0.743 (active)
same,normalized growth,"S. cerevisiae deletion strains, locus YMR058W, strain fet3, stronger effect = lower value",0.639 (active)
same,normalized growth,"S. cerevisiae deletion strains, locus YMR078C, strain ctf18, stronger effect = lower value",0.763 (active)
same,normalized growth,"S. cerevisiae deletion strains, locus YMR125W, strain sto1, stronger effect = lower value",0.919
same,normalized growth,"S. cerevisiae deletion strains, locus YMR129W, stronger effect = lower value",0.693 (active)
same,normalized growth,"S. cerevisiae deletion strains, locus YMR205C, strain PFK2, stronger effect = lower value",0.634 (active)
same,normalized growth,"S. cerevisiae deletion strains, locus YMR223W, strain ubp8, stronger effect = lower value",0.557 (active)
same,normalized growth,"S. cerevisiae deletion strains, locus YMR231W, strain pep5, stronger effect = lower value",0.985
same,normalized growth,"S. cerevisiae deletion strains, locus YMR263W, strain SAP30, stronger effect = lower value",0.767 (active)
same,normalized growth,"S. cerevisiae deletion strains, locus YMR307W, strain GAS1, stronger effect = lower value",1.13
same,normalized growth,"S. cerevisiae deletion strains, locus YNL067W, strain RPL9B, stronger effect = lower value",0.606 (active)
same,normalized growth,"S. cerevisiae deletion strains, locus YNL071W, strain lat1, stronger effect = lower value",0.977
same,normalized growth,"S. cerevisiae deletion strains, locus YNL128W, strain TEP1, stronger effect = lower value",0.733 (active)
same,normalized growth,"S. cerevisiae deletion strains, locus YNL153C, strain GIM3, stronger effect = lower value",0.713 (active)
same,normalized growth,"S. cerevisiae deletion strains, locus YNL183C, strain NPR1, stronger effect = lower value",0.771 (active)
same,normalized growth,"S. cerevisiae deletion strains, locus YNL209W, strain ssb2, stronger effect = lower value",0.663 (active)
same,normalized growth,"S. cerevisiae deletion strains, locus YNL233W, strain BNI4, stronger effect = lower value",0.74 (active)
same,normalized growth,"S. cerevisiae deletion strains, locus YNL248C, strain rpa49, stronger effect = lower value",0.445 (active)
same,normalized growth,"S. cerevisiae deletion strains, locus YNL250W, strain rad50, stronger effect = lower value",0.78 (active)
same,normalized growth,"S. cerevisiae deletion strains, locus YNL271C, strain bni1, stronger effect = lower value",0.87 (active)
same,normalized growth,"S. cerevisiae deletion strains, locus YNL298W, strain CLA4, stronger effect = lower value",0.847 (active)
same,normalized growth,"S. cerevisiae deletion strains, locus YNL307C, strain MCK1, stronger effect = lower value",0.715 (active)
same,normalized growth,"S. cerevisiae deletion strains, locus YNL322C, strain KRE1 (second series), stronger effect = lower value",0.981
same,normalized growth,"S. cerevisiae deletion strains, locus YNL322C, strain KRE1, stronger effect = lower value",0.698 (active)
same,normalized growth,"S. cerevisiae deletion strains, locus YNR049C, strain mso1, stronger effect = lower value",0.672 (active)
same,normalized growth,"S. cerevisiae deletion strains, locus YNR052C, strain pop2, stronger effect = lower value",0.778 (active)
same,normalized growth,"S. cerevisiae deletion strains, locus YOL006C, strain TOP1, stronger effect = lower value",0.67
same,normalized growth,"S. cerevisiae deletion strains, locus YOL012C, strain htz1",2.35 [resistant] (active)
same,normalized growth,"S. cerevisiae deletion strains, locus YOL147C, strain pex11, stronger effect = lower value",0.661 (active)
same,normalized growth,"S. cerevisiae deletion strains, locus YOR001W, strain rrp6, stronger effect = lower value",0.309 (active)
same,normalized growth,"S. cerevisiae deletion strains, locus YOR061W, strain CKA2, stronger effect = lower value",0.824 (active)
same,normalized growth,"S. cerevisiae deletion strains, locus YOR069W, strain VPS5, stronger effect = lower value",0.811 (active)
same,normalized growth,"S. cerevisiae deletion strains, locus YOR070C, strain gyp1, stronger effect = lower value",0.625 (active)
same,normalized growth,"S. cerevisiae deletion strains, locus YOR080W, strain dia2, stronger effect = lower value",0.783 (active)
same,normalized growth,"S. cerevisiae deletion strains, locus YOR083W, strain WHI5, stronger effect = lower value",0.501 (active)
same,normalized growth,"S. cerevisiae deletion strains, locus YOR106W, strain vam3, stronger effect = lower value",0.445 (active)
same,normalized growth,"S. cerevisiae deletion strains, locus YOR136W, strain idh2, stronger effect = lower value",0.805 (active)
same,normalized growth,"S. cerevisiae deletion strains, locus YOR144C, strain elg1, stronger effect = lower value",0.752 (active)
same,normalized growth,"S. cerevisiae deletion strains, locus YOR184W, strain ser1, stronger effect = lower value",0.41 (active)
same,normalized growth,"S. cerevisiae deletion strains, locus YOR231W, strain MKK1, stronger effect = lower value",0.67 (active)
same,normalized growth,"S. cerevisiae deletion strains, locus YOR265W, strain rbl2, stronger effect = lower value",0.706 (active)
same,normalized growth,"S. cerevisiae deletion strains, locus YOR270C, strain vph1, stronger effect = lower value",0.599 (active)
same,normalized growth,"S. cerevisiae deletion strains, locus YOR290C, strain snf2, stronger effect = lower value",0.371 (active)
same,normalized growth,"S. cerevisiae deletion strains, locus YOR316C, strain cot1, stronger effect = lower value",0.808 (active)
same,normalized growth,"S. cerevisiae deletion strains, locus YPL051W, strain arl3, stronger effect = lower value",0.696 (active)
same,normalized growth,"S. cerevisiae deletion strains, locus YPL055C, strain LGE1, stronger effect = lower value",0.659 (active)
same,normalized growth,"S. cerevisiae deletion strains, locus YPL078C, strain atp4, stronger effect = lower value",0.674 (active)
same,normalized growth,"S. cerevisiae deletion strains, locus YPL106C, strain sse1, stronger effect = lower value",0.781 (active)
same,normalized growth,"S. cerevisiae deletion strains, locus YPL240C, strain hsp82, stronger effect = lower value",0.8 (active)
same,normalized growth,"S. cerevisiae deletion strains, locus YPL241C, strain CIN2, stronger effect = lower value",0.837 (active)
same,normalized growth,"S. cerevisiae deletion strains, locus YPL256C, strain CLN2, stronger effect = lower value",0.778 (active)
same,normalized growth,"S. cerevisiae deletion strains, locus YPR119W, strain clb2, stronger effect = lower value",0.862 (active)
same,normalized growth,"S. cerevisiae deletion strains, locus YPR141C, strain kar3, stronger effect = lower value",1.02
same,normalized growth,"S. cerevisiae deletion strains, locus YPR163C, strain tif3, stronger effect = lower value",0.974
same,normalized growth,"S. cerevisiae deletion strains, locus YPR167C, strain met16, stronger effect = lower value",0.758 (active)
same,normalized growth,"S. cerevisiae deletion strains, strain wtn01, stronger effect = lower value",0.42 (active)
same,normalized growth,"S. cerevisiae strains, strain wild type, stronger effect = lower value",0.601 (active)

# Reference: PubChem BioAssay AID1159580 (chemical genetic matrix, 2015)
